The values below come from PubChem BioAssay (NCATS).

A short description of experiment [1]: Confirmation and Secondary Assay for Modulators of Hemoglobin Beta Chain Splicing at IVS2 654 locus (AID 910).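 Note: HeLa cells stably carrying EGFP split by mutant beta-globin IVS2-654 intron; % of control where 0% means no effect.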 In a few lines: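 Readout: per-well total peak green fluorescence (488 nm ex, 500–520 nm em) from objects 5–250 µm, reflecting correct splicing of an EGFP-654 reporter. Compounds were applied for 2 days at 37 °C to overnight-plated HeLa EGFP-654 cells; controls were DMSO and 500 nM IVS2-654 PNA.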

Experiment [2] in a line: Confirmation and Secondary Assay for Modulators of Hemoglobin Beta Chain Splicing at IVS2 705 locus (AID 930).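 Note: HeLa cells stably expressing the EGFP-705 splicing reporter; GFP fluorescence per well restored by corrected splicing of the IVS2-705 intron in EGFP; % of control where 0% means no effect.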 In a few lines:
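HeLa cells stably carrying EGFP interrupted by mutant beta-globin intron 2 (IVS2-705) treated 2 days at 37C with compound; 500 nM antisense PNA as control. Correct splicing read as total peak GFP intensity per well by laser-scanning cytometry.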

For experiment [3], the target named is DNA dC->dU-editing enzyme APOBEC-3G (Homo sapiens) (UniProt Q9HC16). Briefly: qHTS for inhibitors of Vif-A3G interactions: Validation (AID 588379). Note: 0% is about no effect. The method in brief:
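HeLa cells stably expressing Vif and A3G-eYFP, 700 cells/well, incubated overnight at 37 deg C, then exposed to compound overnight at 37 deg C. Inhibition of Vif-mediated degradation read as increased yellow fluorescence (Ex 488/Em 500-530) by laser-scanning cytometry.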

The target of experiment [4] is Estrogen receptor (Homo sapiens) (UniProt P03372). Briefly: qHTS assay for small molecule agonists of estrogen receptor alpha signaling (AID 588514; calls by dose curve;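 note: 0% = vehicle only and 100% = reference agonist; nearly all actives have a fitted effect of over 70% in size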). In a few lines:
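ER-alpha-UAS-bla GripTite HEK 293 cells in medium with 2% charcoal/dextran-treated FBS were treated with compound titrations at 37 C for 18 hrs; beta-lactamase reporter read by CCF4 fluorescence after 2 hrs at RT.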

Experiment [5] addresses ATP-dependent 6-phosphofructokinase (Trypanosoma brucei brucei) (UniProt O15648). Briefly: qHTS Assay to Find Inhibitors of T. brucei phosphofructokinase: hit validation (AID 492961).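 Note: luminescence reports ADP formed as PFK phosphorylates fructose-6-phosphate with ATP; % is set by controls: 0 for no effect and ±100 for the full control effect.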 The method in brief: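 In this biochemical qHTS validation, titrated compounds were tested against 1.25 nM PFK with 0.1 mM ATP and 0.5 mM F6P. Percent activity came from controls lacking or containing enzyme.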

Experiment [6] in a line: qHTS profiling for inhibitors of Plasmodium falciparum proliferation (AID 504749).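 Note: 0% = DMSO vehicle and full inhibition = artemisinin control; nearly all actives have a fitted effect of over 60% in size.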 As to conditions: P. falciparum in erythrocytes, SYBR Green DNA, 72 h, at 28.7 µM (top of the series). In a few lines: (§1)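 Three-day growth assay of blood-stage parasites in erythrocytes (0.3% parasitemia, 2.5% hematocrit) at 37 C, 5% CO2, quantified by SYBR Green DNA staining after overnight detergent lysis.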

A further experiment relates to CP192. The description is as above. Particulars: P. falciparum in erythrocytes, SYBR Green DNA, 72 h; series mostly up to 28.7 µM. In a few lines:
as §1

A further experiment relates to CP194. Described as above. Particulars: P. falciparum in erythrocytes, SYBR Green DNA, 72 h; series mostly up to 28.7 µM. The method in brief: as §1
For a further experiment, the system named is CP201. The experiment is described as above. Particulars: P. falciparum in erythrocytes, SYBR Green DNA, 72 h; series mostly up to 28.7 µM. The method in brief:
as §1

Another experiment relates to CP262. The experiment is described as above. Particulars: P. falciparum in erythrocytes, SYBR Green DNA, 72 h; series mostly up to 28.7 µM. The method in brief:
as §1

A further experiment deals with CP266. The experiment is described as above. As to conditions: P. falciparum in erythrocytes, SYBR Green DNA, 72 h; series mostly up to 28.7 µM. In a few lines: as §1
The next experiment concerns CP268. The description is as above. Particulars: P. falciparum in erythrocytes, SYBR Green DNA, 72 h; series mostly up to 28.7 µM. In a few lines:
as §1

A further experiment has as its system CP291. The description is as above. Particulars: P. falciparum in erythrocytes, SYBR Green DNA, 72 h; series mostly up to 28.7 µM. In a few lines: as §1
For the next experiment, the system named is CP305. Described as above. As to conditions: P. falciparum in erythrocytes, SYBR Green DNA, 72 h; series mostly up to 28.7 µM. In a few lines: as §1
The subject of the next experiment is CP335. Described as above. Particulars: P. falciparum in erythrocytes, SYBR Green DNA, 72 h; series mostly up to 28.7 µM. In a few lines:
as §1

In the next experiment the test system is DIV30. The description is as above. Particulars: P. falciparum in erythrocytes, SYBR Green DNA, 72 h; series mostly up to 28.7 µM. The method in brief:
as §1

The next experiment relates to GB4. Described as above. Particulars: P. falciparum in erythrocytes, SYBR Green DNA, 72 h; series mostly up to 28.7 µM. In a few lines: as §1
A further experiment has as its system W2. The experiment is described as above. As to conditions: P. falciparum in erythrocytes, SYBR Green DNA, 72 h; series mostly up to 28.7 µM. In a few lines:
as §1

A short description of experiment [7]: qHTS assay for cell viability of HEK293 cells (AID 743288). Note: % is set by controls: 0 for no effect and ±100 for the full control effect; nearly all actives have a fitted effect of over 50% in size. Particulars: ATP luminescence (CellTiter-Glo), 18 h; max response: stronger effect = lower value. In a few lines: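 HEK293 parental, 2,000 cells/well; ≥5 h pre-incubation 37 C; pintool compound addition; 18 h, 37 C; CellTiter-Glo 30 min RT; luminescence read.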
The nature of experiment [8]: NCATS anti-infectives library activity on the primary C. elegans qHTS viability assay (AID 1745855; calls by dose curve; note: potency is the fitted concentration of half-maximal effect). The method in brief: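 Viability is taken from GFP fluorescence of PE254-GFP-FLuc C. elegans imaged by laser cytometry over 7 days. Ten L1 worms per well grow at 21 °C on TOP10 E. coli capsules with titrated compound; levamisole marks toxicity.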

Unmarked numbers belong to inactive results. Inconclusive results are not listed. Calls of active or inactive are those of the source. Unless noted, calls come from the whole dose curve; as a rule, active = well fitted curve in the direction sought with a large enough effect; inconclusive = small, poorly fitted or top-dose-only effect, or another doubt; inactive = no such curve, though single readings can be large; an effect the other way counts as inactive or inconclusive.

Estrogen receptor (Homo sapiens), sequence (P03372 whole entry, looked up): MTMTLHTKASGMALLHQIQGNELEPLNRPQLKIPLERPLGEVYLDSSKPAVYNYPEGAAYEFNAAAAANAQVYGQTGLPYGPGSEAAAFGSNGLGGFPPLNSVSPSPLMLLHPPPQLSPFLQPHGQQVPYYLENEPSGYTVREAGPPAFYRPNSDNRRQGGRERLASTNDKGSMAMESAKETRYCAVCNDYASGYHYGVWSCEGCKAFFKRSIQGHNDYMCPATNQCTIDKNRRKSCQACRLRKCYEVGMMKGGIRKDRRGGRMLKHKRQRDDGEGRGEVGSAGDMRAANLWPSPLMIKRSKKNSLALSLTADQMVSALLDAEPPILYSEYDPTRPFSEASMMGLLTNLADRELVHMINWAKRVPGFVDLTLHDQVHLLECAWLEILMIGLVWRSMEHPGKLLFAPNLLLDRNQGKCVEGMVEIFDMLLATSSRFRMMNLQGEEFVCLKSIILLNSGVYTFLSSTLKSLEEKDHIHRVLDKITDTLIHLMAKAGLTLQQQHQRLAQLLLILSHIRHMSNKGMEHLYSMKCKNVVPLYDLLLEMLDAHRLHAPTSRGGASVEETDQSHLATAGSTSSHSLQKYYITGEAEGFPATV
DNA dC->dU-editing enzyme APOBEC-3G (Homo sapiens), sequence (Q9HC16 whole entry, looked up): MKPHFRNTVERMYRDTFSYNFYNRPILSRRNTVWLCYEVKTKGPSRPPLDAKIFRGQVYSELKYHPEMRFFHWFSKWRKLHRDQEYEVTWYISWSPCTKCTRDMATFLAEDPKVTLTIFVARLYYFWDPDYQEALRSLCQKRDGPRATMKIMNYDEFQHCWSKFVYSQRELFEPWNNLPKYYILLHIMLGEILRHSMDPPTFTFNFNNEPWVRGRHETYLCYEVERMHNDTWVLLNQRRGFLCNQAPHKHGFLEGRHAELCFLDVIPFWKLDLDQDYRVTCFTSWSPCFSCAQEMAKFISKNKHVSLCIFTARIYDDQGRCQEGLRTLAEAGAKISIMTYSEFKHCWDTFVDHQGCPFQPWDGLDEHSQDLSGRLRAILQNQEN
ATP-dependent 6-phosphofructokinase (Trypanosoma brucei brucei), sequence (O15648 whole entry, looked up): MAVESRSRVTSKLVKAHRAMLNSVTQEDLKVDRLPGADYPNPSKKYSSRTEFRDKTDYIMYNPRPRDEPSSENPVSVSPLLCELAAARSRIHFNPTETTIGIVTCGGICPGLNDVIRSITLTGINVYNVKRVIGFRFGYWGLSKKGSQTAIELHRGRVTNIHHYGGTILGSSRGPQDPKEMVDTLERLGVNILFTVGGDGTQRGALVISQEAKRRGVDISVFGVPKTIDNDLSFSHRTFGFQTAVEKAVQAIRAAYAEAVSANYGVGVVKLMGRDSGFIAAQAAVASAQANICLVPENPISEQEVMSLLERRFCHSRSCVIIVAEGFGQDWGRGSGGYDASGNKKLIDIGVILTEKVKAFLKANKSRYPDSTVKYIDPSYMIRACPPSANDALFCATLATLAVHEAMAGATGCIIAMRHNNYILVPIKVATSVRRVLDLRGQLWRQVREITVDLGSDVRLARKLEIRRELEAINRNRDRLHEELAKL

`O=C1CC(c2ccccc2)Oc2ccccc21` (centres undefined): the Potency entry in experiment [1] and in experiment [2] was “inactive” throughout.

Regarding `O=c1ccc2cc3ccoc3cc2o1`, the molecule was classed as inactive in experiment [3].

For `CCCCCCCCOC(=O)c1cc(O)c(O)c(O)c1`, the Potency entry in [4] is “inactive”.

For the molecule `CC(C)CN(C[C@@H](OP(=O)(O)O)[C@H](Cc1ccccc1)NC(=O)O[C@@H]1CCOC1)S(=O)(=O)c1ccc(N)cc1`, the outcome in [5] was inactive. Also, the results for the activity, negative = inhibition in experiment [6] (parasite line A) and in experiment [6] (parasite line B) were -4.75% and 9.93%, respectively. For the same molecule, the Potency entry in the experiment with CP192, with CP194, in the experiment on CP201, in the experiment on CP262, in the experiment on CP266 and in the experiment on CP268 was “inactive” each time. Moreover, the Potency result in the experiment with CP291, in the experiment on CP305, in the experiment on CP335, in the experiment with DIV30, with GB4 and in the experiment on W2 was “inactive” throughout.

With `C[Si](C)(C)O[Si](C)(C)O[Si](C)(C)C`, the max response in experiment [7] is -3.28%.

On to `Cc1cc(/C=C/C#N)cc(C)c1Nc1ccnc(Nc2ccc(C#N)cc2)n1`, for which the Potency in experiment [8] was 16.3 µM (active).

For `CCCCN(Cc1ccc(C(=O)NO)cc1)C(=O)Nc1ccccc1`, the Potency entry in [8] was “inactive”.

`O=C(O)CCCCCCCCC(=O)O`: the max response in experiment [7] was -12.5%.

`C=CC(=C)CCC=C(C)C`: the Potency result in experiment [4] is “inactive”.
